Screening data from PubChem BioAssay.
S2 tox = Viability Counterscreen for Primary qHTS for Inhibitors of ATXN expression. 400,000 tested, 0.49% active. AID 651635, 2014. S2 cells (HEK-293 line with an ATXN2-luciferase reporter) viability, CellTiter-Fluor protease fluorescence, 24 h. Potency, µM (series often up to 56.7 µM), usual class: cytotoxic; further: nearly all actives have a fitted effect of over 40% in size
ATXN2 expr inh = Primary qHTS for Inhibitors of ATXN expression; HEK-293 ATXN2-luciferase reporter, luminescence, 24 h; Potency, µM (titrated, usually from 57 µM), for inactives: at the top dose activity change, negative = inhibition, usual class: inhibitors; 360,000 tested, 0.72% active; AID 1745845, 2022; further: on the % scale 0 is the no-effect control and ±100 the full control effect; nearly all actives have a fitted effect of over 55% in size
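ATXN2-luciferase reporter cells (luciferase flanked by upstream and downstream ATXN2 gene portions) were treated 24 h at 37 °C with compounds at up to 57 uM. SteadyGlo luminescence gave expression; GF-AFC fluorescence gave viability.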
Nrf2 inh = Nrf2 qHTS screen for inhibitors; A549 ARE-Fluc reporter, luciferase luminescence, 18-24 h; Potency, µM (highest dose often 46 µM), without a hit: at the top dose activity change, negative = inhibition, actives largely listed as inhibitors; 360,000 tested, 2.1% active; further: on the % scale 0 is the no-effect control and ±100 the full control effect; nearly all actives have a fitted effect of over 60% in size
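A549 ARE_Fluc cells (5000/well, 5% FBS OPTI-MEM) pre-incubated 2 h, then treated with compounds 18-24 h at 37C/5% CO2 in concentration-response. CellTiter-Fluor viability read first; BugLite luciferase luminescence after 15 min at room temperature gives Nrf2 activity.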
TGFb SMAD3 inh = qHTS for Inhibitors of TGF-b; Potency, µM (series often up to 46.1 µM), for the others: at the top dose activity, negative = inhibition, usual class: inhibitors; HepG2 CAGA-GFP TGF-b/SMAD3 reporter, GFP fluorescence, 18 h; TGF-beta stimulated, 500 pg/mL final; 410,000 tested, 1.2% active; AID 588855, 2011; further: on the % scale 0 is the no-effect control and ±100 the full control effect; nearly all actives have a fitted effect of over 65% in size
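Inhibition was scored as loss of TGF-beta-induced (500 pg/mL final, 18 hours, 37 degrees C) GFP in HEPG2 cells carrying a CAGA-GFP reporter, in DMEM with 1% FBS. Well GFP was summed per cell; Activity was normalised to unstimulated and stimulated DMSO wells, then concentration-response fitting.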
A549 tox-1 = Nrf2 qHTS screen for inhibitors: counterscreen for cytotoxicity; A549 ARE-Fluc cells, CellTiter-Fluor viability, 18-24 h; 390,000 tested, 0.16% active; Potency, µM (series often up to 46 µM), for the others: top-dose activity change, negative = cytotoxicity, hits mostly inhibitors; AID 504648, 2011; further: on the % scale 0 is the no-effect control and ±100 the full control effect
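Cytotoxicity counterscreen: CellTiter-Fluor fluorescence was measured in A549 ARE_Fluc cells after 18-24 h of compound exposure in a concentration series. The subsequent BugLite luminescent read reports ARE-luciferase activity.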
HepG2 viability = qHTS for Inhibitors of TGF-b: Cytotox Counterscreen; HepG2 CAGA-GFP viability, ATP luminescence, 18 h; Potency, µM (doses to about 46.1 µM), inactives show top-dose activity change, negative = cytotoxicity, usual class: cytotoxic; 410,000 tested, 0.76% active
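CellTiter-Glo luminescence gave cytotoxicity after 18 hours at 37 degrees C. The cells were HepG2 CAGA-GFP in 1% FBS DMEM, stimulated with 500 pg/mL TGF-beta after compound addition. %Activity was normalised to no-cell wells (complete cell-killing) and DMSO (no toxicity), and curves were fitted and classified.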
FLuc counter 3 = Nrf2 qHTS screen for inhibitors: Purified Fluc Biochemical Counterscreen for Hit Validation | shares compounds with Nrf2 inh | purified firefly luciferase, luminescence inhibition | Potency, µM (top dose mostly 57.5 µM), for inactives: at the highest dose activity change, negative = inhibition, usual class: inhibitors | 1,400 tested, 4% active | AID 720522, 2013; further: on the % scale 0 is the no-effect control and ±100 the full control effect; nearly all actives have a fitted effect of over 65% in size
Target sequence (P08659 whole entry, looked up): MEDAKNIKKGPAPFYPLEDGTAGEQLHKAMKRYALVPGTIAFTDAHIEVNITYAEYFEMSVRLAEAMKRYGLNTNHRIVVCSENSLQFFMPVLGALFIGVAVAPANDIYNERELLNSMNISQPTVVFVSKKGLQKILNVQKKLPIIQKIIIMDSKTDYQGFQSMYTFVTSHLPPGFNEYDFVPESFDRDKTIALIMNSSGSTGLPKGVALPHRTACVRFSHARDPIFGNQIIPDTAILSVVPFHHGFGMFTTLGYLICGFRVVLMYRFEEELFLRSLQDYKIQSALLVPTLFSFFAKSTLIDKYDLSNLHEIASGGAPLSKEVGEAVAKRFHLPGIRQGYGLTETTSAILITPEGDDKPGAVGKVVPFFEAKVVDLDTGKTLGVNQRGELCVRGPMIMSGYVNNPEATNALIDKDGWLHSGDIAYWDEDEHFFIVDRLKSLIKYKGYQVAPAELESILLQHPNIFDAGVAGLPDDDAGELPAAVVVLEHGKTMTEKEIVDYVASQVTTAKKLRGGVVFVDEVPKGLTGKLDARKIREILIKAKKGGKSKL
A549 tox-2 = Nrf2 qHTS screen for inhibitors: A549 ARE-Fluc Cytotoxicity Counterscreen for Hit Validation; shares compounds with Nrf2 inh; A549 ARE-Fluc cells, cytotoxicity counterscreen; Potency, µM (doses to about 46.1 µM), for inactives: at the highest dose activity change, negative = cytotoxicity, usual class: inhibitors; 1,400 tested, 2% active;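 further: cells exposed to compounds for 18 to 24 hours; on the % scale 0 is the no-effect control and ±100 the full control effect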
ARE-Fluc inh = Nrf2 qHTS screen for inhibitors: Nrf2 A549 ARE-Fluc Confirmation Assay for Hit Validation; shares compounds with Nrf2 inh; A549 ARE-firefly luciferase reporter, luminescence; Potency, µM (series often up to 46.1 µM), for inactives: top-dose activity change, negative = inhibition, actives largely listed as inhibitors; 1,400 tested, 74% active; further: on the % scale 0 is the no-effect control and ±100 the full control effect; nearly all actives have a fitted effect of over 65% in size
* = called active by the depositor; i = inactive; ? = inconclusive; nt = no result given; ! = not confirmed by another sample. Rows were chosen to be rich in hits. Some 3.8% of all compounds tested hit in one or more screens of this group. The call rests on the fitted dose curve; in most records, active means well fitted curve in the direction sought with a large enough effect; inconclusive means small, poorly fitted or top-dose-only effect, or another doubt; inactive means no such curve, though single readings can be large; an effect the other way counts as inactive or inconclusive. Potency means the concentration at half of the fitted maximal effect.

SMILES	S2 tox	ATXN2 expr inh	Nrf2 inh	TGFb SMAD3 inh	A549 tox-1	HepG2 viability	FLuc counter 3	A549 tox-2	ARE-Fluc inh
CC1=C(C(=O)OCc2ccc3c(c2)OCO3)C(c2ccc(F)cc2)NC(=O)N1 (centres undefined)	?	?	4.1µM*	-28%	-21%	-22%	1%	-11%	8.2µM*
N#Cc1ccccc1NC(=O)CSC1=Nc2ccccc2C2CC=NN12 (centres undefined)	?	-7%	-19%	-2%	1%	-12%	nt	nt	nt
COc1cc(NS(=O)(=O)c2ccc(-c3cc(C)no3)cc2)cc(OC)c1	nt	nt	6.5µM*	?	-4%	-31%	-2%	-19%	16µM*
Cc1ccc(-c2csc3nc[nH]c(=S)c23)cc1	?	-18%	?	0%	-7%	-23%	nt	nt	nt
O=C(Nc1ccc(F)cc1F)N1CCCN(c2ccc(C(F)(F)F)cn2)CC1	i	-31%	6.5µM*	-10%	-18%	-29%	2%	-5%	8.2µM*
CCOC(=O)N1CCN(C(=O)c2ccc(Cn3c(=S)[nH]c4cc5c(cc4c3=O)OCO5)cc2)CC1	i	-36%	9.2µM*	23%	?	7%	-22%	-9%	8.2µM*
CC(=O)N1CCN(c2ccc(Oc3ccc([N+](=O)[O-])c(C(F)(F)F)c3)cc2)CC1	i	?	8.2µM*	-4%	?	-6%	-1%	-9%	8.2µM*
COc1ccc(C)cc1NC(=O)Cn1c(=O)cc(C)c2c(C)nn(C)c21	nt	nt	5.8µM*	nt	-3%	-8%	4%	-4%	2.3µM*
O=C(Nc1cccc(Cl)c1)c1ccc2nc(Cc3ccccc3)oc2c1	?	?	nt	?	-26%	-47%	nt	nt	nt
Cc1cc(C)cc(-n2nnc(-c3nsc(NC(=O)c4ccccc4Cl)n3)c2C)c1	i	-11%	-17%	-10%	-2%	-34%	nt	nt	nt
Cc1cc(C[n+]2ccccc2)c2nsnc2c1	i	-20%	?	-13%	-13%	-25%	0%	-11%	2.6µM*
CN(C)c1ccc(N=Nc2ccnc3ccccc23)cc1	nt	nt	nt	8%	nt	16%	nt	nt	nt
O=C(Cc1ccc(Cl)cc1)Nc1ccncc1	i	-19%	5.8µM*	-9%	-11%	-2%	2%	3%	-24%
COc1ccccc1N1CCN(C(=O)C2CCCN(S(=O)(=O)c3ccc4c(c3)CCCN4C(C)=O)C2)CC1 (centres undefined)	?	18µM*!	9.2µM*	?	-11%	-7%	-1%	-1%	9.2µM*
C(=C\c1ccc2ccccc2n1)/c1ccccc1	i	nt	?	?	0%	10µM*!	3%	?	7.3µM*
Nc1cc(S(=O)(=O)Nc2ccccc2Cl)ccc1N1CCCCC1	i	8%	7.3µM*	?	-10%	-25%	9.5µM*	-4%	15µM*
CCCCCCN1C[C@H](n2cc(COC(=O)c3ccccc3)nn2)[C@@H](O)C[C@@H]1c1ccccc1	?	0%	nt	?	nt	-93%	nt	nt	nt
